Data on seven molecules can be found in PubChem BioAssay.

The structures appear in SMILES notation. The source made the active and inactive calls.

Assay [1] deals with Plasmodium falciparum Sir2 (PF13_0152, Sir2A). The assay can be described thus: Plasmodium falciparum Sir2A binding compounds – biochemical, small-molecule microarray, 635 nm fluorescence, primary screen (AID 1098).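 Note: score merges spot fluorescence intensity with its signal-to-noise ratio.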 The note with it: fluorescence 635 nm, higher = more signal.
A short description of assay [2]: probe aDKK1 binding to arrayed compounds – biochemical, biotinylated probe, 635/667 nm fluorescence, primary screen (AID 1099).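 Note: score merges 667nm spot fluorescence with signal to noise across triplicate slides; reference of the scale not given here.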 The conditions noted are these: small-molecule microarray, higher = more signal.
A short description of assay [3]: probe aCHRDL2 binding to arrayed compounds – biochemical, biotinylated probe, 635/667 nm fluorescence, primary screen (AID 1100). The conditions noted are these: small-molecule microarray, higher = more signal.
Assay [4] can be described thus: change in splice reporter luminescence, either direction, cell-based, HEK293, spliceosome inhibition project, primary screen (AID 1101).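 Note: HEK293 cells carrying a splicing-competent luciferase reporter gene; test concentration not given here.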 The note with it: HEK293 splicing luciferase reporter, 24 h, higher = more signal, called active from +8 up or from −8 down. For orientation: In a reporter assay the amount or activity of a reporter protein is the signal.
The target of assay [5] is Fibroblast growth factor 10 (Homo sapiens) (UniProt O15520). Description: compounds binding fibroblast growth factor 10 – biochemical, small-molecule microarray, 635 nm fluorescence, primary screen (AID 1102). The note with it: FGF10 binding, fluorescence 635 nm, higher = more signal.
For assay [6], the system named is glycogen synthase kinase-3 (GSK3A per assay name; protocol says GSK3B). The assay can be described thus: compounds binding glycogen synthase kinase-3 – biochemical, small-molecule microarray, 635 nm fluorescence, GSK3A, primary screen (AID 1103). Note: the record names both GSK3A and GSK3B. The conditions noted are these: fluorescence 635 nm, higher = more signal.
Assay [7] addresses Epidermal growth factor receptor (Homo sapiens) (UniProt P00533). Description: compounds binding epidermal growth factor receptor – biochemical, small-molecule microarray, 635 nm fluorescence, primary screen (AID 1104).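 Note: score merges 667 nm emission intensity with spot signal to noise over triplicate slides.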 The note with it: EGFR binding, higher = more signal.
Assay [8] addresses Follistatin-related protein 3 (Homo sapiens) (UniProt O95633). The assay can be described thus: compounds binding follistatin-related protein 3 – biochemical, small-molecule microarray, 635 nm fluorescence, primary screen (AID 1105).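 Note: score merges emission near 667 nm and signal to noise per printed spot across three slides.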 The note with it: FSTL3 binding, higher = more signal.
The target in assay [9] is Dickkopf-related protein 1 (Homo sapiens) (UniProt O94907). The assay can be described thus: small molecules binding DKK1 protein – biochemical, small-molecule microarray, 635 nm fluorescence scan, primary screen (AID 1106).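 Note: score merges emission near 667 nm with signal to noise over three replicate slides.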 The conditions noted are these: higher = more signal.
For assay [10], the system named is Inhibin beta A chain (activin A). The assay can be described thus: small molecules binding activin A – biochemical, small-molecule microarray, 635 nm fluorescence scan, primary screen (AID 1107).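 Note: mouse activin A protein probed at 4.33 µg/mL on printed slides; score merges bound-protein fluorescence near 667 nm with spot signal-to-noise.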 The conditions noted are these: INHBA, higher = more signal.

Follistatin-related protein 3 (Homo sapiens), sequence (O95633 whole entry, looked up): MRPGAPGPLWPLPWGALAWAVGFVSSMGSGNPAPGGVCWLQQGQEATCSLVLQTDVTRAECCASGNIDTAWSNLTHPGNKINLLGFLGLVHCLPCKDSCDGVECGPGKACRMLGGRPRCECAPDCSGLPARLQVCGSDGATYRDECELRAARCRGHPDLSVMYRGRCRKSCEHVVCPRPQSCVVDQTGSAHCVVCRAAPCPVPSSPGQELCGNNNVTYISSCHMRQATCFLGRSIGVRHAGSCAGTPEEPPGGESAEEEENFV
Epidermal growth factor receptor (Homo sapiens), sequence (P00533 whole entry, looked up): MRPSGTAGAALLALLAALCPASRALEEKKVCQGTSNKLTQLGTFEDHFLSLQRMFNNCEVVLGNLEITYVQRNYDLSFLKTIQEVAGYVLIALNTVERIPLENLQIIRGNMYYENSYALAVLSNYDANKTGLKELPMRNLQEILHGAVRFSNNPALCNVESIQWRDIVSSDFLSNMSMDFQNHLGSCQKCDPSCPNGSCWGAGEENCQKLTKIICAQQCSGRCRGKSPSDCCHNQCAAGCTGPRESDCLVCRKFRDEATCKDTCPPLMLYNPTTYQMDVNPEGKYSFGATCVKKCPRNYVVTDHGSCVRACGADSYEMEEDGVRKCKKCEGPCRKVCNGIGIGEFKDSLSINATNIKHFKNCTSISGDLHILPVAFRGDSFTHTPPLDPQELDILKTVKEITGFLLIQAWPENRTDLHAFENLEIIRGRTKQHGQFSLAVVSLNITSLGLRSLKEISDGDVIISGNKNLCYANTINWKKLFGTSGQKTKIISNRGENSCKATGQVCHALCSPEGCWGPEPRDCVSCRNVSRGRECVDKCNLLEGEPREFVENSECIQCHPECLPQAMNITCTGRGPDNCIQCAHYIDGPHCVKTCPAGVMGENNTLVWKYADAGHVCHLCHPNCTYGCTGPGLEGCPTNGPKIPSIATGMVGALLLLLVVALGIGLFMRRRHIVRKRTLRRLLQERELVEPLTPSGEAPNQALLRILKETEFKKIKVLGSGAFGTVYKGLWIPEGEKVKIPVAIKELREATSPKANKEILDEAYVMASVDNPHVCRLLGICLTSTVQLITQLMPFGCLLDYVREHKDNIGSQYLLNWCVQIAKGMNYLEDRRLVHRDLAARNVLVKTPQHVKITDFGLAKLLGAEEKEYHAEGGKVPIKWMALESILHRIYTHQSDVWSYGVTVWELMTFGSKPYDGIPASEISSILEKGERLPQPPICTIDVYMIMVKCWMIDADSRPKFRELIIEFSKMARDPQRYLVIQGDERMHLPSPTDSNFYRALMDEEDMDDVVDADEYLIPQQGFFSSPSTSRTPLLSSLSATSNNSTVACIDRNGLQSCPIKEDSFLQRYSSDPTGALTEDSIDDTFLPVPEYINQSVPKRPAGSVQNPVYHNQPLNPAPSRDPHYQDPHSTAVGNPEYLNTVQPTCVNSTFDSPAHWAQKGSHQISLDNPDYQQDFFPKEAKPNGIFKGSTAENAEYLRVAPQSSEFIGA
Fibroblast growth factor 10 (Homo sapiens), sequence (O15520 whole entry, looked up): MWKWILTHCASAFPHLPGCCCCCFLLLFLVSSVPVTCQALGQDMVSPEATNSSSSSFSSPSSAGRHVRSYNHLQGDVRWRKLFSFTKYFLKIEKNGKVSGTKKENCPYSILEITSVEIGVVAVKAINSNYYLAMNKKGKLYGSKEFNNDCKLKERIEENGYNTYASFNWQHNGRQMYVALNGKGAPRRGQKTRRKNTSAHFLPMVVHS
Dickkopf-related protein 1 (Homo sapiens), sequence (O94907 whole entry, looked up): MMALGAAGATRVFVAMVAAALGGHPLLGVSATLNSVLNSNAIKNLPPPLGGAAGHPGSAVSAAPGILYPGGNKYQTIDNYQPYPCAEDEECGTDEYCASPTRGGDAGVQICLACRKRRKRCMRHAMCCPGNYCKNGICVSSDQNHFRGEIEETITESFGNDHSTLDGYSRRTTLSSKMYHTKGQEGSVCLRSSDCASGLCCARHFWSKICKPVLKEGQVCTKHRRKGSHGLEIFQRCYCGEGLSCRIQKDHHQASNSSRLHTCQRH

With `CC(C)(C)N1CC=CC23O[C@@H]4C=CCCOC(=O)C4[C@H]2C(=O)N(CCO)[C@@H]3C1=O` (stereo not given in full), the composite z-score in [1] is -1.04; in assay [2] it was -0.106; in assay [3] it was -0.254; in assay [5] it was -0.385; in [6], -0.649; in assay [7] it was -0.306. The values for the composite z-score in [8], in assay [9] and in assay [10] were -0.959, -0.492 and 0.0863, respectively. The z-score in assay [4] was 0.288 (inactive).
Regarding `COC(=O)c1c2oc(c1C(=O)OC)C(=O)N(C)Cc1cn(nn1)C[C@H](Cc1ccccc1)NC(=O)N[C@H](CO)CC2`, the composite z-score was -0.595 in [1]; -0.349 in [2]; -0.264 in assay [3]; -0.591 in [5]; -0.94 in [6]; -0.694 in assay [7]. Moreover, the composite z-score in assay [8] is -0.269; in assay [9] it was -0.316; in assay [10] it was -0.0248. Further, the z-score in assay [4] is 0.322 (inactive).
On to `COC(=O)c1c2oc(c1C(=O)OC)C(=O)N(Cc1ccccc1)Cc1cn(nn1)C[C@H](Cc1ccccc1)NC(=O)N[C@H](CO)CC2`, for which the composite z-score in assay [1] is 0.909; in [2], -0.0239; in assay [3], -0.342; in [5], 0.247; in assay [6], 0.278; in assay [7], 0.0933. The values for the composite z-score in [8], in [9] and in [10] were 0.111, -0.0193 and 0.0809, respectively. Besides, the z-score in [4] was -2.12 (inactive).
In the case of `CC(C)C(CO)N1C(=O)[C@@H]2C3C(=O)OCCC/C=C\[C@H]3OC23C=CCN(C(C)(C)C)C(=O)[C@@H]13` (stereo not given in full), the composite z-score in assay [1] was 1.2; in [2] it was -0.456; in assay [3], -0.384; in [5], -0.598; in assay [6], 0.0664; in assay [7], -0.44. Further, the composite z-score is -0.504 in assay [8], -0.268 in assay [9] and 1.05 in assay [10]. Also, in assay [4], the z-score is 0.476 (inactive).
Regarding `CN(C)C(=O)[C@]1(CCS(=O)(=O)c2ccccc2)N=C(c2ccc(OCCCO)cc2)O[C@@H]1c1ccccc1N=[N+]=[N-]`, the composite z-score is 1.78 in assay [1]; 0.774 in assay [2]; 0.923 in [3]; 1.42 in [5]; 0.581 in [6]; 0.564 in assay [7]. In addition, the composite z-score amounted to 1.45 in assay [8], 0.553 in assay [9] and 1.33 in [10]. The z-score in assay [4] was -2.08 (inactive).
On to `OCC1CC(c2ccccc2)=NO1` (stereo not given), for which the composite z-score in [1] was 0.0686; in assay [2], -0.217; in assay [3], -0.354; in assay [5] it was 0.0912; in assay [6] it was 0.0016; in [7], 0.37. Moreover, the composite z-score in [8] is -0.0588; in assay [9], 0.473; in assay [10] it was 0.685. In assay [4], the z-score was -0.0813 (inactive).
Take `COc1ccc(C#Cc2ccc3c(c2)[C@]2(C(=O)N3)[C@H](c3ccc(O)cc3)N3[C@H](c4ccccc4)[C@H](c4ccccc4)OC(=O)[C@H]3[C@@H]2C(=O)O)cc1`: the composite z-score is 1.04 in [1]; -0.901 in assay [2]; -0.596 in assay [3]; 0.368 in assay [5]; 0.74 in [6]; -0.209 in assay [7]. Also, the composite z-score in assay [8] was -0.114; in [9], -0.474; in assay [10], 0.326. Also, the z-score in assay [4] is -0.518 (inactive).
